Laboratory results reported in PubChem BioAssay (NCATS).
“And” between values parts separate entries of the source, which are not always exact repeats. Equal entries are not always repeated. Results filed as inconclusive are left out. The source made the active and inactive calls. Unless noted, the call rests on the fitted dose curve; in most records, active means well fitted curve in the direction sought with a large enough effect; inconclusive means small, poorly fitted or top-dose-only effect, or another doubt; inactive means no such curve, though single readings can be large; an effect the other way counts as inactive or inconclusive.

How the values were obtained:
[1] = biological target: Aldehyde dehydrogenase 1A1 (Homo sapiens) (UniProt P00352); assay: qHTS for Inhibitors of the Aldehyde Dehydrogenase Family (ALDH1A1) Confirmatory screens (AID 2061316); further: nearly all actives have a fitted effect of over 65% in size; further: potency means the concentration at half of the fitted maximal effect
[2] = BET inhibitor-based combinations targeting novel dependencies in MECOM-rearranged (r) AML: SET-2 cell line (AID 2202231); settings: SET-2 AML cells viability, CellTiter-Glo luminescence, 48 h; viability: stronger effect = lower value, concentration not given here; further: nearly all actives have a fitted effect of over 35% in size; further: potency means the concentration at half of the fitted maximal effect;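 on viability: plate controls were DMSO treated cells for no effect and wells without cells for full effect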
Procedure, shortened: (§1)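 Luminescent ATP readout (CellTiter-Glo) after 48 hr drug exposure gives viability. Curves span 11 concentrations and are normalized to DMSO and empty wells. Activity is reported as area under the curve and its Z-transform within each cell line.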

[3] = BET inhibitor-based combinations targeting novel dependencies in MECOM-rearranged (r) AML: MV-4-11 cell line (AID 2202233); further: nearly all actives have a fitted effect of over 45% in size; further: potency means the concentration at half of the fitted maximal effect
Procedure, shortened: (§2)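 Luminescent ATP readout (CellTiter-Glo, 15 min at room temperature) after 48 hr drug exposure gave viability. Dose-response curves, normalized to DMSO and empty-well controls, were summarized as area under the curve and its mean-centred Z-score.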

[4] = BET inhibitor-based combinations targeting novel dependencies in MECOM-rearranged (r) AML: UCSD-AML1 cell line (AID 2202235); further: nearly all actives have a fitted effect of over 40% in size; further: potency means the concentration at half of the fitted maximal effect
Procedure, shortened: as §2

[5] = BET inhibitor-based combinations targeting novel dependencies in MECOM-rearranged (r) AML: AML-194 cell line (AID 2202237;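 further: plate controls were vehicle wells for no effect and wells without cells for full effect; nearly all actives have a fitted effect of over 40% in size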)
Procedure, shortened: as §1

[6] = biological target: Cellular tumor antigen p53 (Homo sapiens) (UniProt P04637); assay: Primary qHTS for small molecule compounds that upregulate eGFP-tagged delta133p53alpha (in N-terminal) cells. (AID 2060322); settings: NCI-H358 eGFP-delta133p53alpha fluorescence, 24 h; activation: stronger effect = higher value; further: nearly all actives have a fitted effect of over 75% in size; further: potency means the concentration at half of the fitted maximal effect;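 on activation: cells pre-induced with doxycycline then dosed without doxycycline; series mostly up to about 56 µM; 0% = DMSO vehicle and 100% = reference activator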
Sequence of Cellular tumor antigen p53 (Homo sapiens) (P04637 whole entry, looked up): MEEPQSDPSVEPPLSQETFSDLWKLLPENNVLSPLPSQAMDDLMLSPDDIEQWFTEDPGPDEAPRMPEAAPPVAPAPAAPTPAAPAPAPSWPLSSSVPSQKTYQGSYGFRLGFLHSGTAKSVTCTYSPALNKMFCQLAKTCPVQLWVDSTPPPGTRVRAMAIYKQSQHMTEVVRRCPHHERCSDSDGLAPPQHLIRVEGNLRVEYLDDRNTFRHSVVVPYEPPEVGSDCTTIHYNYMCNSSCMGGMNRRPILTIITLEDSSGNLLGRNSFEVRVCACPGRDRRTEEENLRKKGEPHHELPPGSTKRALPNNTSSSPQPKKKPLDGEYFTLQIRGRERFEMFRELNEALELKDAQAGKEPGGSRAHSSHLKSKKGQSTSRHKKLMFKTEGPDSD
Procedure, shortened: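 NCI-H358 cells pre-induced 24 h with 10 ng/ml doxycycline for eGFP-delta133p53alpha, plated dox-free and exposed 24 h at 37C to titrated compounds. Fixed, Hoechst-stained; gated GFP peak intensity by laser scanning cytometry, normalized to DMSO (0%) and 57.5 uM 5-azacytidine (100%).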

[7] = qHTS for Inhibitors of the Aldehyde Dehydrogenase Family (ALDH1A2, ALDH1A3, ALDH2, ALDH3A1) (AID 2061307); further: on the % scale 0 is the no-effect control and ±100 the full control effect; nearly all actives have a fitted effect of over 50% in size
[8] = biological target: Aldehyde dehydrogenase, mitochondrial (Homo sapiens) (UniProt P05091); assay: qHTS for Inhibitors of the Aldehyde Dehydrogenase Family (ALDH2) Primary screen (AID 2061308);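 further: plate controls were vehicle for no effect and reference inhibitor for full effect; nearly all actives have a fitted effect of over 55% in size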
[9] = biological target: Retinaldehyde dehydrogenase 3 (Homo sapiens) (UniProt P47895); assay: qHTS for Inhibitors of the Aldehyde Dehydrogenase Family (ALDH1A3) Confirmatory screens (AID 2061311); further: nearly all actives have a fitted effect of over 60% in size; further: potency means the concentration at half of the fitted maximal effect
[10] = biological target: Retinal dehydrogenase 2 (Homo sapiens) (UniProt O94788); assay: qHTS for Inhibitors of the Aldehyde Dehydrogenase Family (ALDH1A2) Confirmation screens (AID 2061314); further: nearly all actives have a fitted effect of over 65% in size; further: potency means the concentration at half of the fitted maximal effect
[11] = biological target: Retinaldehyde dehydrogenase 3 (Homo sapiens) (UniProt P47895); assay: qHTS for Inhibitors of the Aldehyde Dehydrogenase Family (ALDH1A3) Primary screen (AID 2061315); further: potency means the concentration at half of the fitted maximal effect
[12] = BET inhibitor-based combinations targeting novel dependencies in MECOM-rearranged (r) AML: OCI-AML3 cell line (AID 2202232); settings: Potency: OCI-AML3 viability;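 further: series mostly up to about 46 µM; plate controls were DMSO vehicle wells for no effect and wells without cells for full effect; nearly all actives have a fitted effect of over 35% in size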
Procedure, shortened: as §1

[13] = biological target: Aldehyde dehydrogenase, mitochondrial (Homo sapiens) (UniProt P05091); assay: qHTS for Inhibitors of the Aldehyde Dehydrogenase Family (ALDH2) Validation screens (AID 2061302; active means well fitted inhibition curve with a large enough effect; title and protocol of this record describe different tests;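 further: plate controls were DMSO vehicle for no effect and maximal DPI positive control response for full effect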)
[14] = biological target: Retinaldehyde dehydrogenase 3 (Homo sapiens) (UniProt P47895); assay: qHTS for Inhibitors of the Aldehyde Dehydrogenase Family (ALDH1A3) Validation screen (AID 2061312); further: on the % scale 0 is the no-effect control and ±100 the full control effect; nearly all actives have a fitted effect of over 45% in size
[15] = biological target: Aldehyde dehydrogenase, mitochondrial (Homo sapiens) (UniProt P05091); assay: qHTS for Inhibitors of the Aldehyde Dehydrogenase Family (ALDH2) Confirmatory screens (AID 2061303; active means well fitted inhibition curve with a large enough effect; title and protocol of this record describe different tests; further: on the % scale 0 is the no-effect control and ±100 the full control effect; nearly all actives have a fitted effect of over 45% in size)

NC(=O)CI
active: Potency [1] 20.1 µM

Cc1cccc(C)c1NC(=O)CN1CCCC1=O
inactive: viability [2] 109% | Potency [3] | Potency [4] | Potency [5]

COC[C@H]1OC(=O)c2coc3c2[C@@]1(C)C1=C(C3=O)C2CCC(=O)[C@@]2(C)C[C@H]1OC(C)=O (stereo not given in full)
active: Potency [2] 18.6 µM | Potency [3] 5.25 µM | Potency [4] 5.9 µM

COC1=C[C@@H]2[C@@H]3Cc4ccc(OC)c(O)c4[C@]2(CCN3C)CC1=O
inactive: activation [6] 8.33% | Potency [7] | Potency [8] | Potency [9] | Potency [11] | Potency [1] | Potency [12] | Potency [3] | Potency [4] | Potency [5]
active: Potency [10] 7.12 µM

Cn1c(CCCC(=O)O)nc2cc(N(CCCl)CCCl)ccc21
inactive: activation [6] 27.7% and 5.11% and -16.6% | Potency [13] | viability [2] 78.5%
active: Potency [3] 10.5 µM

OCCCCC#Cc1cncc(OC[C@@H]2CCN2)c1
inactive: activation [6] -1.43% | Potency [8]

N#Cc1ccc([C@H]2CCCC[C@H]2O)cc1C(F)(F)F
inactive: activation [6] 11% | Potency [8] | Potency [14] | Potency [11]

C/C=C(/C)C1C=CC2CC(C)CC(C)C2C1/C(O)=C1\C(=O)NC(CC(C)(O)C(=O)O)C1=O (stereo not given)
inactive: activation [6] -26% | Potency [8] | Potency [9] | Potency [11]

N#Cc1ccc(N2CCN(C(=O)COc3ccc4[nH]cc(CCN)c4c3)CC2)cc1
inactive: activation [6] -4.3% | Potency [15] | Potency [8] | Potency [14] | Potency [1]

CS[C@]1(CO)C(=O)N2[C@H]3C(=CC=C[C@@H]3O)C[C@@]2(SC)C(=O)N1C
inactive: activation [6] -6.11% | Potency [8]

COc1cc(N2CCN(C)CC2)ccc1N
inactive: activation [6] 20% | Potency [7] | Potency [8]
active: Potency [9] 25.2 µM | Potency [11] 1.26 µM

COc1cc2c(c(OC)c1OC)-c1ccc(SC)c(=O)cc1[C@@H](NC(C)=O)CC2
inactive: activation [6] 8.33% | Potency [8]

CC[C@@H]1C[C@H]2CC[C@H](O2)[C@H](C)C(=O)O[C@@H](C)C[C@@H]2CC[C@@H](O2)[C@@H](C)C(=O)O[C@H](CC)C[C@H]2CC[C@H](O2)[C@H](C)C(=O)O[C@@H](C)C[C@@H]2CC[C@@H](O2)[C@@H](C)C(=O)O1
active: Potency [6] 6.3 µM
inactive: Potency [8]

O=C(OC[C@H]1O[C@@H](Oc2ccc(O)cc2CO)[C@H](O)[C@@H](O)[C@@H]1O)c1ccccc1
inactive: activation [6] 28.6% | Potency [8]

C[C@@]1(C(=O)O)CC[C@]2(C)CC[C@]3(C)C4=CC(=O)c5cc(O)c(O)cc5[C@]4(C)CC[C@@]3(C)[C@@H]2C1
active: Potency [11] 4.47 µM
inactive: activation [6] -19.1% | Potency [15] | Potency [7] | Potency [8] | Potency [10] | Potency [1]

CCCN(CCC)[C@@H]1CCc2ccc3[nH]c(C#N)cc3c2C1
inactive: activation [6] 19.1% | Potency [15] | Potency [7] | Potency [8] | Potency [9] | Potency [10] | Potency [11]
